# Test results: PubChem BioAssay (EPA / NIEHS)
# “And” between values parts separate entries of the source, which are not always exact repeats. Equal values may be shown once. Inconclusive results are not listed. A structure can be active in one record and inactive in another. The source made the active and inactive calls. Rule for the calls, unless noted: active = hit-call score of the fitted dose curve at least 0.9, where 1 is the maximum; inconclusive = response in the unintended direction; inactive = score below 0.9.
# Assays:
# [1] = CPHEA_Stoker_NIS_Cytotoxicity: Cytotoxicity Assessment for CPHEA's Radioactive Iodide Uptake (RAIU) Assay for Sodium/Iodide Symporter (NIS) Inhibition, Stoker and Laws Labs (AID 2283897);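 for AC50: active means loss of ATP signal versus DMSO meaning cytotoxicity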
# Summary of the method: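 hNIS-HEK293T-EPA human kidney cells were exposed for 2 hours at room temperature to test chemicals (0.001–100uM, 0.5% final DMSO) in HEPES-buffered HBSS, pH 7.4. Viability was read as ATP content by luciferase bioluminescence, loss of signal versus DMSO.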
# [2] = molecular target: mouse Peroxisome Proliferator-activated Receptor gamma (PPARg), Pparg (gene 19016) (UniProt P37238); test: ATG_mPPARg_XSP2: Attagene TRANS-FACTORIAL Multi-Species (XSP2) HepG2 Assay for mouse Peroxisome Proliferator-activated Receptor gamma (PPARg) (AID 2283830);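 note: hits are gains in reporter mRNA above DMSO so AC50 marks activation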
# Summary of the method: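 HepG2 cells transiently transfected with GAL4-UAS reporter units for chimeric NR-Gal4 proteins including mouse PPARg, exposed 24 h; medium contained 3 nM 6-alpha-fluorotestosterone and 1.5 nM norgestrel. Reporter mRNA quantified by RT-PCR, HpaI digestion and capillary electrophoresis, vs DMSO.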
# [3] = molecular target: Nuclear receptor subfamily 1 group I member 2 (Mus musculus) (UniProt O54915); test: ATG_mPXR_XSP2: Attagene TRANS-FACTORIAL Multi-Species (XSP1) HepG2 Assay for mouse Pregnane X Receptor (PXR) (AID 2283831)
# Summary of the method: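 Fluorescence signals from capillary electrophoresis of RT-PCR-amplified reporter mRNA give the readout, gain-of-signal versus DMSO. Transfected HepG2 cells, 24 h dosing, medium contained 3 nM 6-alpha-fluorotestosterone and 1.5 nM norgestrel.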
# [4] = molecular target: zebrafish Thyroid Hormone Receptor alpha (TRa), thraa (gene 30670) (UniProt Q98867); test: ATG_zfTRa_XSP2: Attagene TRANS-FACTORIAL Multi-Species (XSP1) HepG2 Assay for zebrafish Thyroid Hormone Receptor alpha (TRa) (AID 2283832);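 note: actives raise zebrafish TRa-Gal4 reporter transcript above DMSO baseline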
# Summary of the method: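 Transient transfection of human HepG2 with GAL4-UAS reporter units, then 24 h chemical treatment. RNA isolated, reverse-transcribed, PCR-amplified, FAM-labelled, HpaI-digested and run on capillary electrophoresis. Gain-of-signal relative to DMSO.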
# [5] = tested on: zebrafish Peroxisome Proliferator-activated Receptor gamma (PPARg), gene 557037; test: ATG_zfPPARg_XSP2: Attagene TRANS-FACTORIAL Multi-Species (XSP2) HepG2 Assay for zebrafish Peroxisome Proliferator-activated Receptor gamma (PPARg) (AID 2283833);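 note: reporter mRNA from a zebrafish PPARg GAL4 chimera measured by RT-PCR and capillary electrophoresis; actives increase reporter signal over DMSO so AC50 reflects activation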
# Summary of the method: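 HepG2, transient MRTU transfection, 24 h compound; zfPPARg-GAL4 reporter mRNA by RT-PCR + capillary electrophoresis; gain-of-signal vs DMSO.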
# [6] = tested on: turtle Thyroid Hormone Receptor, alpha (TRa), gene 101949057; test: ATG_trTRa_XSP2: Attagene TRANS-FACTORIAL Multi-Species (XSP1) HepG2 Assay for turtle Thyroid Hormone Receptor, alpha (TRa) (AID 2283834);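 note: hits raise reporter mRNA over the DMSO baseline so AC50 marks activators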
# Summary of the method: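 Multiplexed TRANS reporter assay; HepG2 carrying NR-Gal4 constructs treated 24 h. mRNA of the GAL4-UAS reporter quantified via labelled RT-PCR fragments on a genetic analyzer, vs DMSO negative control.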
# [7] = ATG_M_61_XSP2: Attagene TRANS-FACTORIAL Multi-Species (XSP2) HepG2 Assay for M61 Transcription Factor (Internal Marker) (AID 2283835; active = hit-call score of the fitted dose curve at least 0.9, where 1 is the maximum; inactive = score below 0.9;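 note: reporter mRNA of an internal background marker read by RT-PCR and capillary electrophoresis; active means a rise in signal above the DMSO baseline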)
# Summary of the method: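 First, HepG2 cells are transfected with reporter units under GAL4-UAS control. Next, chemicals are applied for 24 h. Then total RNA is reverse-transcribed, amplified, fluorescently labelled and sized by capillary electrophoresis, with gain of signal scored against DMSO.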
# [8] = molecular target: zebrafish Thyroid Hormone Receptor beta (TRb), thrb (gene 30607) (UniProt Q9PVE4); test: ATG_zfTRb_XSP2: Attagene TRANS-FACTORIAL Multi-Species (XSP1) HepG2 Assay for zebrafish Thyroid Hormone Receptor beta (TRb) (AID 2283836);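 for AC50: potency for induction of reporter signal above DMSO so agonist direction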
# Summary of the method: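 Human liver HepG2, transient MRTU transfection (NR-Gal4 chimeras, GAL4-UAS reporters); 24 h compound exposure; total RNA → oligo(dT) RT → PCR → 6-FAM label → HpaI cut → CE fluorescence. DMSO = negative control/baseline.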
# [9] = molecular target: human Thyroid hormone Receptor alpha (TRa), THRA (gene 7067) (UniProt P10827); test: ATG_hTRa_XSP2: Attagene TRANS-FACTORIAL Multi-Species (XSP2) HepG2 Assay for human Thyroid hormone Receptor alpha (TRa) (AID 2283838)
# Summary of the method: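 HepG2 cells were transiently transfected with GAL4-UAS reporter units for chimeric human TRa-Gal4 and dosed for 24 hours, with 3 nM 6-alpha-fluorotestosterone and 1.5 nM norgestrel present. Reporter mRNA was quantified by RT-PCR, FAM labelling and capillary electrophoresis, with gain of signal fitted versus DMSO.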
# [10] = molecular target: frog Thyroid hormone Receptor alpha (TRa), thra-a (gene 397942) (UniProt P15204); test: ATG_frTRa_XSP2: Attagene TRANS-FACTORIAL Multi-Species (XSP2) HepG2 Assay for frog Thyroid hormone Receptor alpha (TRa) (AID 2283839);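 for AC50: AC50 reflects induction of frog TRa-driven reporter mRNA above DMSO baseline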
# Summary of the method: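 Chimeric frog TRα-GAL4 activity in human liver cells measures reporter transcript induction 24 h post-dose. Detection uses RT-PCR, HpaI-digested labelled products and fluorescence capillary electrophoresis; DMSO serves as negative control.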
# [11] = molecular target: human Thyroid hormone Receptor beta (TRb), THRB (gene 7068) (UniProt P10828); test: ATG_hTRb_XSP2: Attagene TRANS-FACTORIAL Multi-Species (XSP2) HepG2 Assay for human Thyroid hormone Receptor beta (TRb) (AID 2283840);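 note: actives raise reporter mRNA so potency reflects agonist-like gain of signal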
# Summary of the method: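 Gain-of-signal reporter transcription, referenced to DMSO, was measured in transiently transfected HepG2 after 24 h exposure; labeled RT-PCR products were resolved by capillary electrophoresis. Assay medium included 3 nM 6-alpha-fluorotestosterone and 1.5 nM norgestrel.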
# [12] = CEETOX_H295R_OHPREG_noMTC: CeeTox H295R High-throughput Steroidogenesis Assay for OH-Pregnenolone (OHPREG), maximum tolerated concentration (MTC) filtered results only (AID 2283912; active = hit-call score of the fitted dose curve at least 0.9, where 1 is the maximum; inactive = score below 0.9); conditions: actives raise or lower the signal
# Summary of the method: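 Steroidogenesis in H295R cells (OECD 456, modified): after 48 h forskolin priming and 48 h chemical treatment, secreted 17alpha-hydroxypregnenolone is measured by HPLC-MS/MS. Activity is fitted in both directions against DMSO; concentrations are not filtered by MTT-based MTC.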
# [13] = CEETOX_H295R_OHPROG_noMTC: CeeTox H295R High-throughput Steroidogenesis Assay for OH-Progesterone (OHPROG), maximum tolerated concentration (MTC) filtered results only (AID 2283914; active = hit-call score of the fitted dose curve at least 0.9, where 1 is the maximum; inactive = score below 0.9); conditions: actives raise or lower the signal
# Summary of the method: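 Forskolin 10 uM, 48 h prestim → test cmpd in DMSO (0.1% final), 48 h → medium MTBE extraction → LC-MS/MS quant of 17alpha-OH-progesterone. Bidirectional fit vs DMSO; no MTT-based MTC filtering.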
# [14] = CEETOX_H295R_ANDR_noMTC: CeeTox H295R High-throughput Steroidogenesis Assay for Androstenedione (ANDR), maximum tolerated concentration (MTC) filtered results only (AID 2283915; active = hit-call score of the fitted dose curve at least 0.9, where 1 is the maximum; inactive = score below 0.9); conditions: actives raise or lower the signal
# Summary of the method: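 H295R cells, passage 10 or below, prestimulated 48 h with 10 uM forskolin, then exposed 48 h to chemical in 0.1% DMSO. Medium androstenedione extracted with MTBE, quantified by HPLC-MS/MS; concentrations not MTC-filtered; bidirectional fit versus DMSO.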
# [15] = CEETOX_H295R_ESTRADIOL_noMTC: CeeTox H295R High-throughput Steroidogenesis Assay for Estradiol, maximum tolerated concentration (MTC) filtered results only (AID 2283919; active = hit-call score of the fitted dose curve at least 0.9, where 1 is the maximum; inactive = score below 0.9); conditions: actives raise or lower the signal
# Summary of the method: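 H295R human adrenal cells pre-stimulated 48 h with 10 uM forskolin, then exposed 48 h to chemical (0.1% DMSO final). Estradiol in medium measured by HPLC-MS/MS after MTBE extraction and dansyl derivatization; bidirectional fit versus DMSO, concentrations not MTT-filtered.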
# [16] = CEETOX_H295R_PROG_noMTC: CeeTox H295R High-throughput Steroidogenesis Assay for Progesterone (PROG), maximum tolerated concentration (MTC) filtered results only (AID 2283920; active = hit-call score of the fitted dose curve at least 0.9, where 1 is the maximum; inactive = score below 0.9); conditions: actives raise or lower the signal
# Summary of the method: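 H295R cells; forskolin 10 uM x 48 h prestim; test cpd 48 h, 0.1% DMSO final; media progesterone via LC-MS/MS; bidirectional fit vs DMSO; no MTT-based MTC filter applied.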
# [17] = CEETOX_H295R_ESTRONE_noMTC: CeeTox H295R High-throughput Steroidogenesis Assay for Estrone, maximum tolerated concentration (MTC) filtered results only (AID 2283921; active = hit-call score of the fitted dose curve at least 0.9, where 1 is the maximum; inactive = score below 0.9); conditions: actives raise or lower the signal
# Summary of the method: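 H295R cells prestimulated 48 h with 10 uM forskolin, then exposed 48 h to chemical in 0.1% DMSO; medium estrone measured by HPLC-MS/MS after MTBE extraction and dansyl derivatization, fitted bidirectionally versus DMSO without MTT-based MTC filtering.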
# [18] = CEETOX_H295R_TESTO_noMTC: CeeTox H295R High-throughput Steroidogenesis Assay for Testosterone (TESTO), maximum tolerated concentration (MTC) filtered results only (AID 2283924; active = hit-call score of the fitted dose curve at least 0.9, where 1 is the maximum; inactive = score below 0.9); conditions: actives raise or lower the signal
# Summary of the method: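 H295R cells prestimulated 48 h with 10 uM forskolin, then exposed 48 h to chemicals in 0.1% DMSO final. Testosterone in medium quantified by MTBE extraction and HPLC-MS/MS; bidirectional fit versus DMSO, concentrations […] filtered by MTT-based maximum tolerated concentration.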
# Sequence of human Thyroid hormone Receptor beta (TRb), THRB (gene 7068) (P10828 whole entry, looked up): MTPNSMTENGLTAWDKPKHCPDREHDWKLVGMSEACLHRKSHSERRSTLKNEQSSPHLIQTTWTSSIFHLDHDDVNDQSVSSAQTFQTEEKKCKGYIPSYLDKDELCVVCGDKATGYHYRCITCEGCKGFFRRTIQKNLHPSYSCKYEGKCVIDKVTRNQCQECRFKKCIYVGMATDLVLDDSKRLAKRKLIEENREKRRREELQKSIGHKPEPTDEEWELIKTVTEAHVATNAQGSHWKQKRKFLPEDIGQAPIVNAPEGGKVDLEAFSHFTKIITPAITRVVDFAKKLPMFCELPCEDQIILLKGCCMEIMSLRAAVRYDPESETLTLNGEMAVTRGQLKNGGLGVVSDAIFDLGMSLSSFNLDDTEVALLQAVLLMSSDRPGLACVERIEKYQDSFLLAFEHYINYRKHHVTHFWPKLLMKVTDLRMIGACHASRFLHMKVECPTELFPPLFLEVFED
# Sequence of Nuclear receptor subfamily 1 group I member 2 (Mus musculus) (O54915 whole entry, looked up): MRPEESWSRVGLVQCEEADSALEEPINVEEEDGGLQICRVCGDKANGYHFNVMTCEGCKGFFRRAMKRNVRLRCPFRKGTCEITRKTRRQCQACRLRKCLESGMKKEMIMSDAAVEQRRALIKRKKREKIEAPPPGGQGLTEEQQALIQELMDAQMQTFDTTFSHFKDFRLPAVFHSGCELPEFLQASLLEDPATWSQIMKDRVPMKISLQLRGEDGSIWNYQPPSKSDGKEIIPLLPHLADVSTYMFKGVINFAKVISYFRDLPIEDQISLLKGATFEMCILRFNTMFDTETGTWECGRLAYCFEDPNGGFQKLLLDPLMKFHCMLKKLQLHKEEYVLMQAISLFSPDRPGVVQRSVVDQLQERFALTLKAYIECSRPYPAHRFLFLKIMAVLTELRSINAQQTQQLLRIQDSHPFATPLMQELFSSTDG
# Sequence of frog Thyroid hormone Receptor alpha (TRa), thra-a (gene 397942) (P15204 whole entry, looked up, the tested form may be a part): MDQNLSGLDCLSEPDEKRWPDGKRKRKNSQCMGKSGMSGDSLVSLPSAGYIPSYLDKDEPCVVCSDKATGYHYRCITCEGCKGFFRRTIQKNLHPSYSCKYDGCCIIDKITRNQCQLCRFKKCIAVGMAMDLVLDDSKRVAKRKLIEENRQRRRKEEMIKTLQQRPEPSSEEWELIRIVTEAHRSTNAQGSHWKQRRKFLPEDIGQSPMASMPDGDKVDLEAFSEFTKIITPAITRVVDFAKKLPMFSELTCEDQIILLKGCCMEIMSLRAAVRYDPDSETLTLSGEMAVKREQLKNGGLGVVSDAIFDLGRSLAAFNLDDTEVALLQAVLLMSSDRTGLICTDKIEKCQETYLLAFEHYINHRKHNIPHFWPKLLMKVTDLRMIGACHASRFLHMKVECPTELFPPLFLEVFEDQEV
# Sequence of mouse Peroxisome Proliferator-activated Receptor gamma (PPARg), Pparg (gene 19016) (P37238 whole entry, looked up, the tested form may be a part): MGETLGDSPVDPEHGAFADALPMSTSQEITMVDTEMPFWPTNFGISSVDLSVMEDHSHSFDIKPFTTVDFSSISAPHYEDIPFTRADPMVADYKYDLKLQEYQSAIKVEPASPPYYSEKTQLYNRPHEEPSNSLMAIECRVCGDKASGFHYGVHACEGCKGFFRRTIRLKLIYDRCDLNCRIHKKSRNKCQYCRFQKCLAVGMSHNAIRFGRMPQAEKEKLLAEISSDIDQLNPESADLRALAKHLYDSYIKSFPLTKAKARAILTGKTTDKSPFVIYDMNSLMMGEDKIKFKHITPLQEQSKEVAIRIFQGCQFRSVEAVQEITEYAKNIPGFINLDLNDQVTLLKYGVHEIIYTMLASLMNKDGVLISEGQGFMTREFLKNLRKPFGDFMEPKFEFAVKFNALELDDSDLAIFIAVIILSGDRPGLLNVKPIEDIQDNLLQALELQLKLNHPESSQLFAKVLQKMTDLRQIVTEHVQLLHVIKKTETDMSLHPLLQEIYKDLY
# Sequence of zebrafish Thyroid Hormone Receptor alpha (TRa), thraa (gene 30670) (Q98867 whole entry, looked up, the tested form may be a part): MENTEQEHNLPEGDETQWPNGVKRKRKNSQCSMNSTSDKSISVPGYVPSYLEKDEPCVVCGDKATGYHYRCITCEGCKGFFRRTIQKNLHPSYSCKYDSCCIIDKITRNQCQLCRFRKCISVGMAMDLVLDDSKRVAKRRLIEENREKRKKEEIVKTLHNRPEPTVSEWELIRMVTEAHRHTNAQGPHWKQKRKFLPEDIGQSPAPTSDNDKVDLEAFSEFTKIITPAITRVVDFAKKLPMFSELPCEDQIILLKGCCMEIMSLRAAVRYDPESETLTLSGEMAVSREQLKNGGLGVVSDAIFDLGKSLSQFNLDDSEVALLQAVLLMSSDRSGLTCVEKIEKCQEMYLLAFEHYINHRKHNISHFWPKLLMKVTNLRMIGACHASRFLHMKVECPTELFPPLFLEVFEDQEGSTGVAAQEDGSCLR
# Sequence of zebrafish Thyroid Hormone Receptor beta (TRb), thrb (gene 30607) (Q9PVE4 whole entry, looked up, the tested form may be a part): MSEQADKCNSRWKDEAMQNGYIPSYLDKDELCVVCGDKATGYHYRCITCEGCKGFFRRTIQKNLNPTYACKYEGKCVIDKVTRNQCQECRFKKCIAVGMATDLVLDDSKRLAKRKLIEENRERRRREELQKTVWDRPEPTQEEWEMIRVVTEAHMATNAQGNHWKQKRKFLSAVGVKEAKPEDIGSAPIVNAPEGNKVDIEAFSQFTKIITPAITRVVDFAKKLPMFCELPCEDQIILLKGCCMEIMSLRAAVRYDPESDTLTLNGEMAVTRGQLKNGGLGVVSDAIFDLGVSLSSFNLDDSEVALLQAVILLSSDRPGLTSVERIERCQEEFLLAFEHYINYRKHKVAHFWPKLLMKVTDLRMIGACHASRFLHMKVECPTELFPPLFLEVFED
# Sequence of human Thyroid hormone Receptor alpha (TRa), THRA (gene 7067) (P10827 whole entry, looked up, the tested form may be a part): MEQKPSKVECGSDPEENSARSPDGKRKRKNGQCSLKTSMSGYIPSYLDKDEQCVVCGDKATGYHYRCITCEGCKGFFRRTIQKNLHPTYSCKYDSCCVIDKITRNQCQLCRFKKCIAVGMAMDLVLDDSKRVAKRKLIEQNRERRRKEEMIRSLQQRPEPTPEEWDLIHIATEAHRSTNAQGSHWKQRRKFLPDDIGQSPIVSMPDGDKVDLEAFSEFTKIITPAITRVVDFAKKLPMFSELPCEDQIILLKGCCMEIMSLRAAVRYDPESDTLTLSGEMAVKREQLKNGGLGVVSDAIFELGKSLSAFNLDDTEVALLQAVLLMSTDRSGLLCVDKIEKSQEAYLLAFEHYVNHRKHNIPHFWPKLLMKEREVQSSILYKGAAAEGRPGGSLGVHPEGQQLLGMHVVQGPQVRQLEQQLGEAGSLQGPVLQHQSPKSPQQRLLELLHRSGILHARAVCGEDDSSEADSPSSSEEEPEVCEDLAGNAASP
compound,measurement,setting,value
CCNP(=S)(OC)O/C(C)=C/C(=O)OC(C)C (centres undefined),outcome,[1],inactive
CC(C)N1C(=O)N(c2ccccc2)CSC1=NC(C)(C)C,AC50,[1],40.8 µM (active)
N#Cc1c[nH]cc1-c1cccc2c1OC(F)(F)O2,AC50,[2],27.2 µM (active)
same,AC50,[3],6.52 µM (active) and 6.26 µM (active)
same,AC50,[4],27 µM (active)
same,outcome,[4],inactive
same,outcome,[5],inactive
same,outcome,[6],inactive
same,outcome,[7],inactive
same,AC50,[8],100 µM (active)
same,outcome,[8],inactive
same,AC50,[9],100 µM (active)
same,outcome,[9],inactive
same,AC50,[10],100 µM (active) and 60.7 µM (active)
same,outcome,[11],inactive
same,outcome,[1],inactive
CCCCOCN(C(=O)CCl)c1c(CC)cccc1CC,outcome,[1],inactive
CCN(CC)C(=O)C(C)Oc1cccc2ccccc12 (centres undefined),AC50,[2],42.6 µM (active)
same,AC50,[3],6.17 µM (active)
same,outcome,[4],inactive
same,outcome,[5],inactive
same,outcome,[6],inactive
same,outcome,[7],inactive
same,outcome,[8],inactive
same,outcome,[9],inactive
same,outcome,[10],inactive
same,outcome,[11],inactive
same,outcome,[1],inactive
CC1(C)C(C(=O)OC(C#N)c2cccc(Oc3ccccc3)c2)C1(C)C (centres undefined),outcome,[1],inactive
CCOP(=S)(OCC)Oc1nc(Cl)n(C(C)C)n1,outcome,[1],inactive
O=C(Nc1ccccc1-c1ccc(Cl)cc1)c1cccnc1Cl,outcome,[1],inactive
CSC(=O)c1c(C(F)F)nc(C(F)(F)F)c(C(=O)SC)c1CC(C)C,AC50,[2],5.52 µM (active)
same,AC50,[3],0.442 µM (active)
same,outcome,[11],inactive
same,outcome,[1],inactive
CCN(CC)c1nc(C)cc(OP(=S)(OC)OC)n1,outcome,[1],inactive
CCCCC(O)(Cn1cncn1)c1ccc(Cl)cc1Cl (centres undefined),outcome,[1],inactive
CC(C)Oc1cccc(NC(=O)c2ccccc2C(F)(F)F)c1,outcome,[1],inactive
CO/N=C(/C1=NOCCO1)c1ccccc1Oc1ncnc(Oc2ccccc2Cl)c1F,AC50,[1],10.9 µM (active)
O=C1C2CC=CCC2C(=O)N1SC(Cl)(Cl)Cl (centres undefined),outcome,[1],inactive
CCOP(=O)(OCC)Oc1nc(Cl)c(Cl)cc1Cl,outcome,[1],inactive
C=CCOC(=O)C(C)(C)OC(=O)c1cc(-n2c(=O)cc(C(F)(F)F)n(C)c2=O)ccc1Cl,outcome,[1],inactive
CCOc1cc(C(C)(C)C)ccc1C1COC(c2c(F)cccc2F)=N1 (centres undefined),outcome,[1],inactive
OC(c1ccc(Cl)cc1)(c1ccc(Cl)cc1)C(Cl)(Cl)Cl,AC50,[1],50 µM (active)
CCOC(=O)C(C)OC(=O)c1cc(Oc2ccc(C(F)(F)F)cc2Cl)ccc1[N+](=O)[O-] (centres undefined),outcome,[1],inactive
COc1ccc(-c2ccccc2)cc1NNC(=O)OC(C)C,outcome,[1],inactive
CC1(C)CON(Cc2ccccc2Cl)C1=O,outcome,[1],inactive
Cc1c(COC(=O)[C@@H]2[C@H](/C=C(\Cl)C(F)(F)F)C2(C)C)cccc1-c1ccccc1,outcome,[2],inactive
same,AC50,[3],2 µM (active)
same,outcome,[4],inactive
same,outcome,[6],inactive
same,outcome,[8],inactive
same,outcome,[9],inactive
same,outcome,[10],inactive
CCCCC(C#N)(Cn1cncn1)c1ccc(Cl)cc1 (centres undefined),outcome,[1],inactive
CCOc1nc(F)cc2nc(S(=O)(=O)Nc3c(Cl)cccc3Cl)nn12,outcome,[1],inactive
COC(=O)c1c(C(F)F)nc(C(F)(F)F)c(C2=NCCS2)c1CC(C)C,outcome,[1],inactive
same,outcome,[12],inactive
same,AC50,[13],7.98 µM (active)
same,outcome,[14],inactive
same,outcome,[15],inactive
same,AC50,[16],13.8 µM (active)
same,outcome,[17],inactive
same,outcome,[18],inactive
